Test results from paper PMC7862700, “An all-to-all approach to the identification of sequence-specific readers for epigenetic DNA modifications on cytosine”.

Assays:
Assay in all cases: DAPPL (digital affinity profiling via proximity ligation, sequencing); 10 mM Tris-HCl pH 7.5, 50 mM NaCl, 1 mM DTT, 4% glycerol, room temperature, 30 min; GST-TFs on glutathione beads, 16-mer random dsDNA library, 0.1% formaldehyde crosslink after washing; high values mean tight binding
[1] = target: T1, FEV (Homo sapiens, UniProt Q99581 1-238); settings: protein: recombinant; tags: N-terminal GST; dsDNA, one strand shown
T1 sequence: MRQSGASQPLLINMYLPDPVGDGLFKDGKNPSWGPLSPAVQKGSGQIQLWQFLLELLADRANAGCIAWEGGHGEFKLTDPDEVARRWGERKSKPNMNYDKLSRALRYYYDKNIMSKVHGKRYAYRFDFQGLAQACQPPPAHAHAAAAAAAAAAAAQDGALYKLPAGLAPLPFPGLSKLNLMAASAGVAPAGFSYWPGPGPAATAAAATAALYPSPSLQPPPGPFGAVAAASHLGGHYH
Outline: (§1)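 In yeast, human transcription factors were expressed with a GST fusion, then pulled down on glutathione beads and given DNA barcodes. Pooled with a tag-only sample, they were exposed to 200 nmole of a 16-mer random double-stranded DNA library (Tris/NaCl/DTT/glycerol buffer, room temperature, 30 min), washed, crosslinked with 0.1% formaldehyde, proximity-ligated using BsaI/T4 ligase for 1 h at 37 °C, PCR-amplified and read on an Illumina NextSeq500. Each hexamer's frequency of reads for a factor, divided by the matching frequency for the tag-only sample, gives the binding signal.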

[2] = target: ETV5 (Homo sapiens, UniProt P41161 1-510); settings: protein: recombinant; tags: N-terminal GST; dsDNA, one strand shown
ETV5, sequence (P41161 whole entry): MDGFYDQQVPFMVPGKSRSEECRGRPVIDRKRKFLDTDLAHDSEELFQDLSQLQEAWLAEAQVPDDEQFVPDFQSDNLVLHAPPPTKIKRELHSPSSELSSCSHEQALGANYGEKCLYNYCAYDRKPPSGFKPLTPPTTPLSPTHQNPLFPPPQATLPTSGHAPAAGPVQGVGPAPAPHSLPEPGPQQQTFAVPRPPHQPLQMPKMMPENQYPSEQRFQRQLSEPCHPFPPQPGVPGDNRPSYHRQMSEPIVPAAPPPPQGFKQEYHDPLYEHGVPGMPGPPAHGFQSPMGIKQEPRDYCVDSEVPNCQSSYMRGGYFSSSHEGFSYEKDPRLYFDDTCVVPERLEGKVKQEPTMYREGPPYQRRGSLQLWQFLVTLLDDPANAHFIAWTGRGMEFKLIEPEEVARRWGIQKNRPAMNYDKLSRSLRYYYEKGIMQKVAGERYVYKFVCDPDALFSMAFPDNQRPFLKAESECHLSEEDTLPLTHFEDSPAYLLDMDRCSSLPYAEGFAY
Outline: as §1

[3] = target: HSF1 (Homo sapiens, UniProt Q00613 1-529); settings: protein: recombinant; tags: N-terminal GST; chain copies: 3; dsDNA, one strand shown
HSF1, sequence (Q00613 whole entry): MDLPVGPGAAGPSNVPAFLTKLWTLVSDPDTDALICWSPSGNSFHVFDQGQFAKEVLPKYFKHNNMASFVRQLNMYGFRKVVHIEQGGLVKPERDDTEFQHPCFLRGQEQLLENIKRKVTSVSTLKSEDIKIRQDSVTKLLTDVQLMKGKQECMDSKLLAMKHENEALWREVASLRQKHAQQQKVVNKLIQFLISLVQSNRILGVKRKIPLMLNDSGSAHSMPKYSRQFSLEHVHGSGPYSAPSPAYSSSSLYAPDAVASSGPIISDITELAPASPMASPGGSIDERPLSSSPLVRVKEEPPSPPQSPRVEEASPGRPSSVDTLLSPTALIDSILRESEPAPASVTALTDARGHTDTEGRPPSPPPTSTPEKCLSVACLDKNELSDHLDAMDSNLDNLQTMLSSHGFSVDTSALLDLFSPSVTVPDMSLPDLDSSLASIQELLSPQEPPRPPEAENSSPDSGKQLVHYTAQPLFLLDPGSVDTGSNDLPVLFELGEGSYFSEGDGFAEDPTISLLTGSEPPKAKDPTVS
Outline: as §1

[4] = target: T2, SPIC (Homo sapiens, UniProt Q8N5J4 1-248); settings: protein: recombinant; tags: N-terminal GST; dsDNA, one strand shown
T2 sequence: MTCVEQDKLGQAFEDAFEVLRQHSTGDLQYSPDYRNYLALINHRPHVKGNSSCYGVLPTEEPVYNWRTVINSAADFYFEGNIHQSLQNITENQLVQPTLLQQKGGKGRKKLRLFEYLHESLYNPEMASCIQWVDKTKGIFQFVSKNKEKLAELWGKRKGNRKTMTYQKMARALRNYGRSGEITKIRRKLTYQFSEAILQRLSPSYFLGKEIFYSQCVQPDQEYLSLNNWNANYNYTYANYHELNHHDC
Outline: as §1

[5] = target: ELF4 (Homo sapiens, UniProt Q99607 1-663); settings: protein: recombinant; tags: N-terminal GST; dsDNA, one strand shown
ELF4, sequence (Q99607 whole entry): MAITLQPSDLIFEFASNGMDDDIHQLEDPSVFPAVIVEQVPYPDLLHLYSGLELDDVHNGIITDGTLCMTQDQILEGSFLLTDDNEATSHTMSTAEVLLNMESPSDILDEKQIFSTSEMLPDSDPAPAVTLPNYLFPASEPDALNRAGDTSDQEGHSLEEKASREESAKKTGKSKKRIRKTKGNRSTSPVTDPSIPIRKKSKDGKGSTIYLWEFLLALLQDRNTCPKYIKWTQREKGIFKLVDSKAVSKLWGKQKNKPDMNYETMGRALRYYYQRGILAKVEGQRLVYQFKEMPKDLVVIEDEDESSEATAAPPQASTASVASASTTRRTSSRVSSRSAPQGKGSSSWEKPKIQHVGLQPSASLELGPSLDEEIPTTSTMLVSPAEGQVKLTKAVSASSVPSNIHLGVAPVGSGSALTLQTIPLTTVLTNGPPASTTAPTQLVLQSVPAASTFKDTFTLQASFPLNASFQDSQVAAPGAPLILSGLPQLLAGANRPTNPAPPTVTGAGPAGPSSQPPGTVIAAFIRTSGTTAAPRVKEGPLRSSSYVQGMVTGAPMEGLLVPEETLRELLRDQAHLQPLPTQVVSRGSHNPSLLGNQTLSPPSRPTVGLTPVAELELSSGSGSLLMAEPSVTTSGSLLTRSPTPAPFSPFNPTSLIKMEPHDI
Outline: as §1

[6] = target: T3, ELK4 (Homo sapiens, UniProt P28324-2 1-405); settings: protein: recombinant; tags: N-terminal GST; dsDNA, one strand shown
T3 sequence: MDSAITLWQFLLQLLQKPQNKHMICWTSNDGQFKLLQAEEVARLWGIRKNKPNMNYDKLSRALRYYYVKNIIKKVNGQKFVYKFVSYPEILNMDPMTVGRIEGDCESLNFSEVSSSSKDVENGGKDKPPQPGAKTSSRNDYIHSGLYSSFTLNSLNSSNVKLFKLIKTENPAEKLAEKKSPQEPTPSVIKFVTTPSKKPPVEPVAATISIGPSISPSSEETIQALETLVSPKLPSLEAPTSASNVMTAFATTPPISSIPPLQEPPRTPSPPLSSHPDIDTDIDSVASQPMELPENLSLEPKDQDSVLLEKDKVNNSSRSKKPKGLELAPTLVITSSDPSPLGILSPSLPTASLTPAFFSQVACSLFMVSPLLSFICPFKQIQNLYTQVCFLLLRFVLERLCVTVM
Outline: as §1

[7] = target: T4, ETV2 (Homo sapiens, UniProt O00321 1-342); settings: protein: recombinant; tags: N-terminal GST; dsDNA, one strand shown
T4 sequence: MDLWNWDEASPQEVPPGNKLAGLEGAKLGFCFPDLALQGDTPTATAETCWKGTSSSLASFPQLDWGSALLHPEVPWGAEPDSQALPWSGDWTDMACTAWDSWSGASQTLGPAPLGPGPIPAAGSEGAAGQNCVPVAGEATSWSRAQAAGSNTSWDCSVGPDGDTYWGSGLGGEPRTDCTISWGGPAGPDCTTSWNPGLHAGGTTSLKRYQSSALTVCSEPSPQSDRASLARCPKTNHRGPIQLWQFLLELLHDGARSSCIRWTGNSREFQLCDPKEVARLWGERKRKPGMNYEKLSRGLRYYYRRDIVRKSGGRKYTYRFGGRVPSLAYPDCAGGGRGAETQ
Outline: as §1

[8] = target: T5, ELF3 (Homo sapiens, UniProt P78545 1-371); settings: protein: recombinant; tags: N-terminal GST; dsDNA, one strand shown
T5 sequence: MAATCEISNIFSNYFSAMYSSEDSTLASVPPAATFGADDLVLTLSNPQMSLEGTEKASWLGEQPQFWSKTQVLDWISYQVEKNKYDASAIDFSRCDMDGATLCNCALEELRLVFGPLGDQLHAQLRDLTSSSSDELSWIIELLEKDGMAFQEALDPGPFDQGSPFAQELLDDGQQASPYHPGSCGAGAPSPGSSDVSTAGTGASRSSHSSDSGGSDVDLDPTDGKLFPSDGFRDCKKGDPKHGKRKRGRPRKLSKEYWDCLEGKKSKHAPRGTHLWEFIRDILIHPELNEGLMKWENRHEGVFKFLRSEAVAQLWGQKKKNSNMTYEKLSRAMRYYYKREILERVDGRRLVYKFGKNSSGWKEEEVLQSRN
Outline: as §1

[9] = target: ETV1 (Homo sapiens, UniProt P50549 1-477); settings: protein: recombinant; tags: N-terminal GST; dsDNA, one strand shown
ETV1, sequence (P50549 whole entry): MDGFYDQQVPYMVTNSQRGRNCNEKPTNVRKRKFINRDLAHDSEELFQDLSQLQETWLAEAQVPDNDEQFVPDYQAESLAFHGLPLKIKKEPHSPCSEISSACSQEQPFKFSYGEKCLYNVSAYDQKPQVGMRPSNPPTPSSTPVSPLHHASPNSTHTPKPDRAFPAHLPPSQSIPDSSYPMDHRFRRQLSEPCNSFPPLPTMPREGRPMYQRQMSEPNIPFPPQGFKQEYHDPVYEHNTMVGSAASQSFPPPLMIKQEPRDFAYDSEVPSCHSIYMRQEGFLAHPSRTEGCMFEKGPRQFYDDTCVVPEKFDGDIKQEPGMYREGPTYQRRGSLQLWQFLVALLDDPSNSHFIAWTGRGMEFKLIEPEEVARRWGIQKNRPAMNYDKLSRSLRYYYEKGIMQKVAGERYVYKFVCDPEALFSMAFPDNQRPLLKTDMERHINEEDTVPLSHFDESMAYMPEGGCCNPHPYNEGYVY
Outline: as §1

GGAAAA
binding signal [1]: 1.2 fold enrichment (6-mer frequency, TF over GST control) | binding signal [2]: 1.32 fold enrichment (6-mer frequency, TF over GST control) | binding signal [3]: 1.62 fold enrichment (6-mer frequency, TF over GST control) | binding signal [4]: 1.29 fold enrichment (6-mer frequency, TF over GST control) | binding signal [5]: 1.19 fold enrichment (6-mer frequency, TF over GST control) | binding signal [6]: 1.01 fold enrichment (6-mer frequency, TF over GST control) | binding signal [7]: 1.22 fold enrichment (6-mer frequency, TF over GST control) | binding signal [8]: 1.39 fold enrichment (6-mer frequency, TF over GST control) | binding signal [9]: 1.27 fold enrichment (6-mer frequency, TF over GST control)
